Several values for one entry are separate records, joined by “and”; a condition that tells them apart may be missing. Identical values can stand only once. Results filed as inconclusive are left out. Values without a mark were called inactive. Activity calls are given as the source filed them. Calls come from the whole dose curve.
Assay: qHTS assay for small molecule agonists of the p53 signaling pathway - cell viability (AID 651633); note: nearly all actives have a fitted effect of over 30% in size; note: potency is the fitted concentration of half-maximal effect;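 for activity change, negative = cytotoxicity: p53RE-bla HCT reporter cells with a stable beta-lactamase p53 reporter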
Conditions: p53RE-bla HCT-116 viability, ATP luminescence, 16 h; series mostly up to 83.3 µM; activity change, negative = cytotoxicity: at the top concentration
Procedure, shortened: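 p53RE-bla cells were treated with compound for 16 hours at 37 C. Cytotoxicity was then measured as CellTiter-Glo luminescence after 30 min at room temperature.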
With `CN(C)CC[C@@H](c1ccc(Br)cc1)c1ccccn1` the “activity change, negative = cytotoxicity” value was 13.7%. In the case of `O=C(O)/C=C/c1cnc[nH]1`, the “activity change, negative = cytotoxicity” value is reported as 15.9%. For `Cc1occc1S`, the “activity change, negative = cytotoxicity” value was 12.3%. For `CC(C)CCCCCCOC(=O)c1ccc(C(=O)OCCCCCCC(C)C)c(C(=O)OCCCCCCC(C)C)c1`, the “activity change, negative = cytotoxicity” value was 13.2%. In the case of `O=c1[nH]cnc2ccccc12`, the “activity change, negative = cytotoxicity” value is reported as 9.1% [at 95.3 µM]. For `CCN(CC)CCOc1ccc2c(c1)C(=O)c1cc(OCCN(CC)CC)ccc1-2`, the “activity change, negative = cytotoxicity” value was 9.15%. In the case of `Oc1ccc(Cc2ccccc2)cc1`, the “activity change, negative = cytotoxicity” value is reported as -2.33%. In the case of `NC1CCN(c2nc3c(cc2F)c(=O)c(C(=O)O)cn3-c2ccc(F)cc2F)C1` (stereo unspecified), the “activity change, negative = cytotoxicity” value is reported as 21.8%. With `CC(C)c1ccc2c(C(C)C)cc(C(C)C)c(S(=O)(=O)O)c2c1` the “activity change, negative = cytotoxicity” value was -17.3% [at 95.3 µM]. In the case of `CCN1CCC[C@H]1CNC(=O)c1c(OC)ccc(Br)c1OC`, the “activity change, negative = cytotoxicity” value is reported as 13.9%. For `O=CNc1ccccc1`, the “activity change, negative = cytotoxicity” value was 16.9% [at 95.3 µM]. In the case of `O=C(O)[C@@H]1[C@H]2C[C@H]3c4[nH]c5ccccc5c4CCN3C[C@@H]2CC[C@@H]1O`, the “activity change, negative = cytotoxicity” value is reported as -6.59% [at 39.1 µM]. In the case of `O=C(O)Cc1cc(I)c(Oc2ccc(O)c(I)c2)c(I)c1`, the Potency is reported as 3.59 µM (active) and 43.3 µM (active). With `O=C(NN1CCCC1)NS(=O)(=O)c1ccc(Cl)cc1` the “activity change, negative = cytotoxicity” value was 15.9%. With `C[C@@H](C1=C(CCN(C)C)Cc2ccccc21)c1ccccn1` the “activity change, negative = cytotoxicity” value was 28.1%. For `CC(C)(C)c1ccc(OCC2CO2)cc1` (stereo unspecified), the “activity change, negative = cytotoxicity” value was -10.5% [at 95.3 µM]. For `COc1cc(C(C)(C)C)c(O)c(C(C)(C)C)c1`, the “activity change, negative = cytotoxicity” value was -29.4%. With `Cc1ccccn1` the “activity change, negative = cytotoxicity” value was 9.13%. In the case of `CCOc1ccc(NC(=O)CC(C)=O)cc1`, the “activity change, negative = cytotoxicity” value is reported as 5.9%. In the case of `CC(=O)/C=C/C1C(C)=CCCC1(C)C` (stereo unspecified), the “activity change, negative = cytotoxicity” value is reported as -19.9%. In the case of `CCCCOC(=O)/C=C\C(=O)OCCCC`, the “activity change, negative = cytotoxicity” value is reported as 6.8% [at 95.3 µM]. For `N#CCCNCCC#N`, the “activity change, negative = cytotoxicity” value was -5.77% [at 95.3 µM]. For `O=C1c2cccc(O)c2C(=O)c2c(O)cc(CO)cc21`, the “activity change, negative = cytotoxicity” value was 15.2%. With `CCOC(=O)C1=NN(c2ccccc2)C(=O)C1` the “activity change, negative = cytotoxicity” value was 5.31%. For `CC(=O)SCc1ccco1`, the “activity change, negative = cytotoxicity” value was 13.3%. For `Cc1ccccc1N=Nc1ccc(N=Nc2c(O)ccc3ccccc23)c(C)c1`, the “activity change, negative = cytotoxicity” value was 17.8%. For `CCN(CC)C(C)CN1c2ccccc2Sc2ccccc21` (stereo unspecified), the “activity change, negative = cytotoxicity” value was 10.3% [at 39.1 µM]. For `O=C(O)Cn1c(C(=O)Nc2nc(-c3ccccc3Cl)cs2)cc2ccccc21`, the “activity change, negative = cytotoxicity” value was -14.5%.

Assay: qHTS assay for small molecules that induce genotoxicity in human embryonic kidney cells expressing luciferase-tagged ATAD5 - cell viability (AID 651634); note: nearly all actives have a fitted effect of over 25% in size
Conditions: HEK293T ATAD5-luc cells viability, CellTiter-Fluor, 15.5 h; series mostly up to 83.3 µM; activity, negative = cytotoxicity: at the top concentration
Procedure, shortened: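 Quantitative high-throughput format. HEK293T cells expressing ATAD5 fused to luciferase were plated at 2,000 cells/well and treated 15.5 hr with compound versus DMSO. Viability was determined by fluorescent live-cell protease substrate, 30 min at 37C.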
With `CN(C)CC[C@@H](c1ccc(Br)cc1)c1ccccn1` the “activity, negative = cytotoxicity” value was 17.2%. For `Cc1occc1S`, the “activity, negative = cytotoxicity” value was -4.49%. With `CC(C)CCCCCCOC(=O)c1ccc(C(=O)OCCCCCCC(C)C)c(C(=O)OCCCCCCC(C)C)c1` the “activity, negative = cytotoxicity” value was 1.84%. For `CCN(CC)CCOc1ccc2c(c1)C(=O)c1cc(OCCN(CC)CC)ccc1-2`, the “activity, negative = cytotoxicity” value was -23.3%. In the case of `O=C(O)COC(=O)Cc1ccccc1Nc1c(Cl)cccc1Cl`, the “activity, negative = cytotoxicity” value is reported as -6.5% [at 39.1 µM]. In the case of `Oc1ccc(Cc2ccccc2)cc1`, the “activity, negative = cytotoxicity” value is reported as 6.42%. With `NC1CCN(c2nc3c(cc2F)c(=O)c(C(=O)O)cn3-c2ccc(F)cc2F)C1` (stereo unspecified) the “activity, negative = cytotoxicity” value was 13.1%. For `CC(C)c1ccc2c(C(C)C)cc(C(C)C)c(S(=O)(=O)O)c2c1`, the “activity, negative = cytotoxicity” value was -7.23% [at 95.3 µM]. For `CCN1CCC[C@H]1CNC(=O)c1c(OC)ccc(Br)c1OC`, the “activity, negative = cytotoxicity” value was 13.1%. For `O=CNc1ccccc1`, the “activity, negative = cytotoxicity” value was 18% [at 95.3 µM]. For `O=C(O)[C@@H]1[C@H]2C[C@H]3c4[nH]c5ccccc5c4CCN3C[C@@H]2CC[C@@H]1O`, the “activity, negative = cytotoxicity” value was 45.8% [at 39.1 µM]. For `O=C(O)Cc1cc(I)c(Oc2ccc(O)c(I)c2)c(I)c1`, the “activity, negative = cytotoxicity” value was 8.13% [at 39.1 µM]. With `O=C(NN1CCCC1)NS(=O)(=O)c1ccc(Cl)cc1` the “activity, negative = cytotoxicity” value was 3.99%. For `C[C@@H](C1=C(CCN(C)C)Cc2ccccc21)c1ccccn1`, the “activity, negative = cytotoxicity” value was 5.09%. For `CC(=O)N(O)CCCCCNC(=O)CCC(=O)N(O)CCCCCNC(=O)CCC(=O)N(O)CCCCCN`, the “activity, negative = cytotoxicity” value was 5.81% [at 39.1 µM]. With `CCN(CC)CCOC(=O)C1(c2ccccc2)CCCC1` the “activity, negative = cytotoxicity” value was 17%. For `CC(C)(C)c1ccc(OCC2CO2)cc1` (stereo unspecified), the “activity, negative = cytotoxicity” value was 9.46% [at 95.3 µM]. For `COc1cc(C(C)(C)C)c(O)c(C(C)(C)C)c1`, the “activity, negative = cytotoxicity” value was 16.7%. In the case of `Cc1ccccn1`, the Potency is reported as “inactive”. With `CCOc1ccc(NC(=O)CC(C)=O)cc1` the “activity, negative = cytotoxicity” value was 11.8%. With `CC(=O)/C=C/C1C(C)=CCCC1(C)C` (stereo unspecified) the “activity, negative = cytotoxicity” value was 11.5%. In the case of `CCCCOC(=O)/C=C\C(=O)OCCCC`, the “activity, negative = cytotoxicity” value is reported as -7.51% [at 95.3 µM]. In the case of `N#CCCNCCC#N`, the “activity, negative = cytotoxicity” value is reported as 19.5% [at 95.3 µM]. For `O=C1c2cccc(O)c2C(=O)c2c(O)cc(CO)cc21`, the “activity, negative = cytotoxicity” value was -16.9%. With `CCOC(=O)C1=NN(c2ccccc2)C(=O)C1` the “activity, negative = cytotoxicity” value was 4.42%. With `CC(=O)SCc1ccco1` the “activity, negative = cytotoxicity” value was 6.99%. With `Cc1ccccc1N=Nc1ccc(N=Nc2c(O)ccc3ccccc23)c(C)c1` the “activity, negative = cytotoxicity” value was 6.38%. In the case of `CN(C(=O)CCCOc1ccc2[nH]c(=O)ccc2c1)C1CCCCC1`, the “activity, negative = cytotoxicity” value is reported as 7.53%. For `CCN(CC)C(C)CN1c2ccccc2Sc2ccccc21` (stereo unspecified), the “activity, negative = cytotoxicity” value was -20.1% [at 39.1 µM]. In the case of `O=C(O)Cn1c(C(=O)Nc2nc(-c3ccccc3Cl)cs2)cc2ccccc21`, the “activity, negative = cytotoxicity” value is reported as 2.62%.

Assay: qHTS assay for small molecule disruptors of the mitochondrial membrane potential - cell viability (AID 720634);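 note: human HepG2 liver cancer cells; nearly all actives have a fitted effect of over 20% in size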
Conditions: HepG2 viability, ATP luminescence (CellTiter-Glo), 1 h; series mostly up to 83.2 µM; activity change, negative = cytotoxicity: at the top concentration
Procedure, shortened: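 Same-well counter-screen: following the MMP dye addition, CellTiter-Glo was added to 1 hr compound-treated HepG2 cells and luminescence read after 30 min at room temperature.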
With `CN(C)CC[C@@H](c1ccc(Br)cc1)c1ccccn1` the “activity change, negative = cytotoxicity” value was -3.66%. For `O=C(O)/C=C/c1cnc[nH]1`, the “activity change, negative = cytotoxicity” value was 9.9%. With `Cc1occc1S` the “activity change, negative = cytotoxicity” value was -4.24%. In the case of `CC(C)CCCCCCOC(=O)c1ccc(C(=O)OCCCCCCC(C)C)c(C(=O)OCCCCCCC(C)C)c1`, the “activity change, negative = cytotoxicity” value is reported as 8.58%. For `O=c1[nH]cnc2ccccc12`, the “activity change, negative = cytotoxicity” value was 13% [at 95.3 µM]. In the case of `CCN(CC)CCOc1ccc2c(c1)C(=O)c1cc(OCCN(CC)CC)ccc1-2`, the “activity change, negative = cytotoxicity” value is reported as 8.83%. With `CC(=O)OCCc1ccccc1` the “activity change, negative = cytotoxicity” value was 5.32%. In the case of `O=C(O)COC(=O)Cc1ccccc1Nc1c(Cl)cccc1Cl`, the “activity change, negative = cytotoxicity” value is reported as 3.37% [at 39.1 µM]. In the case of `CCCCCCCCCCCCC(=O)O`, the “activity change, negative = cytotoxicity” value is reported as 4.87% [at 95.3 µM]. For `Oc1ccc(Cc2ccccc2)cc1`, the “activity change, negative = cytotoxicity” value was -14.6%. With `NC1CCN(c2nc3c(cc2F)c(=O)c(C(=O)O)cn3-c2ccc(F)cc2F)C1` (stereo unspecified) the “activity change, negative = cytotoxicity” value was 6.81%. In the case of `CC(C)c1ccc2c(C(C)C)cc(C(C)C)c(S(=O)(=O)O)c2c1`, the “activity change, negative = cytotoxicity” value is reported as 10.7% [at 95.3 µM]. For `CCN1CCC[C@H]1CNC(=O)c1c(OC)ccc(Br)c1OC`, the “activity change, negative = cytotoxicity” value was -4.42%. In the case of `O=CNc1ccccc1`, the “activity change, negative = cytotoxicity” value is reported as -19.8% [at 95.3 µM]. For `Cc1cccc(Oc2ccccc2)c1`, the “activity change, negative = cytotoxicity” value was -9.05%. For `O=C(O)[C@@H]1[C@H]2C[C@H]3c4[nH]c5ccccc5c4CCN3C[C@@H]2CC[C@@H]1O`, the “activity change, negative = cytotoxicity” value was -1.16% [at 39.1 µM]. With `O=C(O)Cc1cc(I)c(Oc2ccc(O)c(I)c2)c(I)c1` the Potency was “inactive”. With `O=c1c2ccccc2nnn1CCl` the “activity change, negative = cytotoxicity” value was 8.55%. For `O=C(NN1CCCC1)NS(=O)(=O)c1ccc(Cl)cc1`, the “activity change, negative = cytotoxicity” value was -7.51%. With `C[C@@H](C1=C(CCN(C)C)Cc2ccccc21)c1ccccn1` the “activity change, negative = cytotoxicity” value was -2.6%. With `CC(=O)N(O)CCCCCNC(=O)CCC(=O)N(O)CCCCCNC(=O)CCC(=O)N(O)CCCCCN` the “activity change, negative = cytotoxicity” value was 9.88% [at 39.1 µM]. With `CCN(CC)CCOC(=O)C1(c2ccccc2)CCCC1` the “activity change, negative = cytotoxicity” value was -0.935%. For `CC(C)(C)c1ccc(OCC2CO2)cc1` (stereo unspecified), the “activity change, negative = cytotoxicity” value was 11.5% [at 95.3 µM]. With `COc1cc(C(C)(C)C)c(O)c(C(C)(C)C)c1` the “activity change, negative = cytotoxicity” value was 2.77%. With `Cc1ccccn1` the Potency was “inactive”. With `CCOc1ccc(NC(=O)CC(C)=O)cc1` the “activity change, negative = cytotoxicity” value was 15.2%. In the case of `CC(=O)/C=C/C1C(C)=CCCC1(C)C` (stereo unspecified), the “activity change, negative = cytotoxicity” value is reported as 8.42%. In the case of `CCCCOC(=O)/C=C\C(=O)OCCCC`, the “activity change, negative = cytotoxicity” value is reported as 14.2% [at 95.3 µM]. With `N#CCCNCCC#N` the “activity change, negative = cytotoxicity” value was 3.33% [at 95.3 µM]. For `CCCOc1ccc2nc(NC(=O)OC)[nH]c2c1`, the “activity change, negative = cytotoxicity” value was 15.9%. For `O=C1c2cccc(O)c2C(=O)c2c(O)cc(CO)cc21`, the “activity change, negative = cytotoxicity” value was -17.7%. For `CCOC(=O)C1=NN(c2ccccc2)C(=O)C1`, the “activity change, negative = cytotoxicity” value was -11.8%. With `CC(=O)SCc1ccco1` the “activity change, negative = cytotoxicity” value was 1.99%. In the case of `Cc1ccccc1N=Nc1ccc(N=Nc2c(O)ccc3ccccc23)c(C)c1`, the “activity change, negative = cytotoxicity” value is reported as -7.69%. In the case of `CN(C(=O)CCCOc1ccc2[nH]c(=O)ccc2c1)C1CCCCC1`, the “activity change, negative = cytotoxicity” value is reported as -2.14%. With `CCN(CC)C(C)CN1c2ccccc2Sc2ccccc21` (stereo unspecified) the “activity change, negative = cytotoxicity” value was -2.3% [at 39.1 µM]. For `Cc1ccc(C(=O)C(C)CN2CCCCC2)cc1` (stereo unspecified), the Potency was “inactive”. For `O=C(O)Cn1c(C(=O)Nc2nc(-c3ccccc3Cl)cs2)cc2ccccc21`, the “activity change, negative = cytotoxicity” value was -5.92%.

Reference: PubChem BioAssay (Tox21)
% is set by controls: 0 for no effect and ±100 for the full control effect.
